# Test results from article PMC7826789 (International Journal of Molecular Sciences, 2021).
# Key:
# YSK1 = system: T1, YSK1; details: Compound Concentration (nM):1000
# T1 construct: gene STK25
# YSK4 = system: T2, YSK4; details: Compound Concentration (nM):1000
# T2 construct: gene MAP3K19
# ZAK = details: Compound Concentration (nM):1000
# ZAP70 = details: Compound Concentration (nM):1000
# p38-alpha = system: T3, p38-alpha; details: Compound Concentration (nM):1000
# T3 construct: gene MAPK14
# p38-beta = system: T4, p38-beta; details: Compound Concentration (nM):1000
# T4 construct: gene MAPK11
# p38-delta = system: T5, p38-delta; details: Compound Concentration (nM):1000
# T5 construct: gene MAPK13
# p38-gamma = system: T6, p38-gamma; details: Compound Concentration (nM):1000
# T6 construct: gene MAPK12
# 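Wherever Percent Control is given: KINOMEscan scanMAX binding as percent activity remaining versus control; lower means stronger binding.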
smiles,measurement,setting,value
Cc1cccc(-c2nc(Nc3ccncc3)c3ccccc3n2)n1 [GW855857],Kinases covered,ACVR1B,ACVR1B
COc1ccc2cc(-c3c(-c4ccncc4)nc(-c4ccc(S(C)(=O)=O)cc4C)n3C)ccc2c1 [SB-633825],Percent Control,YSK1,100%
same,Percent Control,YSK4,66%
same,Percent Control,ZAK,89%
same,Percent Control,ZAP70,84%
same,Percent Control,p38-alpha,100%
same,Percent Control,p38-beta,79%
same,Percent Control,p38-delta,83%
same,Percent Control,p38-gamma,100%
O=C(NCCO)c1cccc(-c2cc(Nc3ccc(OC(F)(F)F)cc3)ncn2)c1 [GNF-5],Kinases covered,ABL1,ABL1
CC1=C(C(=O)Nc2ccc3[nH]ncc3c2)C(c2ccc3ccccc3c2)CC(=O)N1 (centres unmarked) [GSK270822A],Percent Control,YSK1,68%
same,Percent Control,YSK4,75%
same,Percent Control,ZAK,92%
same,Percent Control,ZAP70,99%
same,Percent Control,p38-alpha,100%
same,Percent Control,p38-beta,100%
same,Percent Control,p38-delta,94%
same,Percent Control,p38-gamma,100%
CC1=C(C(=O)Nc2ccc3[nH]ncc3c2)C(c2ccc(Cl)c(Cl)c2)CC(=O)N1 (centres unmarked) [GSK299115A],Percent Control,YSK1,67%
same,Percent Control,YSK4,64%
same,Percent Control,ZAK,100%
same,Percent Control,ZAP70,100%
same,Percent Control,p38-alpha,100%
same,Percent Control,p38-beta,100%
same,Percent Control,p38-delta,100%
same,Percent Control,p38-gamma,100%
C[C@@H](Oc1cc(-n2cnc3ccc(OC4CCN(C)CC4)cc32)sc1C(N)=O)c1ccccc1Cl [GSK579289A],Percent Control,YSK1,74%
same,Percent Control,YSK4,32%
same,Percent Control,ZAK,69%
same,Percent Control,ZAP70,93%
same,Percent Control,p38-alpha,100%
same,Percent Control,p38-beta,76%
same,Percent Control,p38-delta,100%
same,Percent Control,p38-gamma,81%
CCn1c(-c2nonc2N)nc2c(C#CC(C)(C)O)nc(OCCNC)cc21.Cl [GSK949675],Percent Control,YSK1,89%
same,Percent Control,YSK4,0%
same,Percent Control,ZAK,100%
same,Percent Control,ZAP70,100%
same,Percent Control,p38-alpha,100%
same,Percent Control,p38-beta,94%
same,Percent Control,p38-delta,100%
same,Percent Control,p38-gamma,84%
same,Kinases covered,AKT1,AKT1
same,Kinases covered,AKT2,AKT2
CCc1ccc(Oc2nccc(-c3c(-c4ccc(F)cc4)ncn3C3CCNCC3)n2)cc1 [SB-242719],Percent Control,YSK1,100%
same,Percent Control,YSK4,94%
same,Percent Control,ZAK,84%
same,Percent Control,ZAP70,98%
same,Percent Control,p38-alpha,0.1%
same,Percent Control,p38-beta,3%
same,Percent Control,p38-delta,100%
same,Percent Control,p38-gamma,100%
Cc1cccc(-c2cc(Nc3ccncc3)c3ccccc3n2)n1 [GSK223675],Kinases covered,ACVR1B,ACVR1B
COc1cc(-c2cncc(-c3cnn(C4CCNCC4)c3)c2)cc(OC)c1OC [K05908],Kinases covered,ACVR1B,ACVR1B
same,Kinases covered,ACVR1,ACVR1
same,Kinases covered,ACVRL1,ACVRL1
Cl.O=C(O[C@H]1CN[C@H](C#Cc2cc3ncnc(Nc4ccc5c(cnn5Cc5ccccc5)c4)c3s2)C1)N1CCOCC1 [GSK200398A],Percent Control,YSK1,79%
same,Percent Control,YSK4,83%
same,Percent Control,ZAK,82%
same,Percent Control,ZAP70,89%
same,Percent Control,p38-alpha,100%
same,Percent Control,p38-beta,100%
same,Percent Control,p38-delta,100%
same,Percent Control,p38-gamma,100%
COc1ccc(COc2ccc(Cc3cnc(N)nc3N)cc2OC)cc1 [GW632580X],Percent Control,YSK1,100%
same,Percent Control,YSK4,91%
same,Percent Control,ZAK,87%
same,Percent Control,ZAP70,97%
same,Percent Control,p38-alpha,100%
same,Percent Control,p38-beta,100%
same,Percent Control,p38-delta,85%
same,Percent Control,p38-gamma,89%
Cn1ccc2ncnc(Oc3ccc(Nc4nc5ccccc5[nH]4)cc3)c21 [TPKI-72],Kinases covered,AURKB,AURKB
CC(C)COC(=O)c1ccc2c(c1)/C(=C/Nc1ccc(S(N)(=O)=O)cc1)C(=O)N2 [GW416981X],Percent Control,YSK1,65%
same,Percent Control,YSK4,11%
same,Percent Control,ZAK,100%
same,Percent Control,ZAP70,100%
same,Percent Control,p38-alpha,100%
same,Percent Control,p38-beta,100%
same,Percent Control,p38-delta,100%
same,Percent Control,p38-gamma,100%
Cl.c1ccc(Cc2nc3ccc(Nc4ncnc5ccccc45)cc3[nH]2)cc1 [GR269666A],Percent Control,YSK1,87%
same,Percent Control,YSK4,100%
same,Percent Control,ZAK,100%
same,Percent Control,ZAP70,90%
same,Percent Control,p38-alpha,100%
same,Percent Control,p38-beta,100%
same,Percent Control,p38-delta,100%
same,Percent Control,p38-gamma,100%
CN1C(=O)c2ccccc2N(C)c2nc(Nc3cnn(C4CCNCC4)c3)ncc21 [XMD-17-51],Kinases covered,ABL1,ABL1
same,Kinases covered,AURKA,AURKA
CN(C)c1cc2c(Nc3ccc4c(cnn4Cc4ccccc4)c3)ncnc2cn1 [GW282974X],Percent Control,YSK1,83%
same,Percent Control,YSK4,90%
same,Percent Control,ZAK,90%
same,Percent Control,ZAP70,83%
same,Percent Control,p38-alpha,100%
same,Percent Control,p38-beta,100%
same,Percent Control,p38-delta,99%
same,Percent Control,p38-gamma,100%
COc1cccc(-n2ncc3c(N/N=C/c4ccncc4)ncnc32)c1 [GW784752X],Percent Control,YSK1,90%
same,Percent Control,YSK4,21%
same,Percent Control,ZAK,39%
same,Percent Control,ZAP70,98%
same,Percent Control,p38-alpha,100%
same,Percent Control,p38-beta,100%
same,Percent Control,p38-delta,100%
same,Percent Control,p38-gamma,100%
CNC(=O)c1c(F)cccc1Nc1nc(Nc2cc3c(cc2OC)CCN3C(=O)CN(C)C)nc2[nH]ccc12 [GSK1838705],Kinases covered,ALK,ALK
CNS(=O)(=O)c1ccc(N(C)C)c(Nc2ncnc3cc(OC)c(OC)cc23)c1 [GSK114],Kinases covered,ACK1,ACK1
COc1ccccc1-c1cc(/C=C2\C(=O)Nc3ncc(Br)cc32)cc(Br)c1O [GW442130X],Percent Control,YSK1,99%
same,Percent Control,YSK4,98%
same,Percent Control,ZAK,100%
same,Percent Control,ZAP70,100%
same,Percent Control,p38-alpha,100%
same,Percent Control,p38-beta,92%
same,Percent Control,p38-delta,67%
same,Percent Control,p38-gamma,57%
same,Kinases covered,AURKA,AURKA
COc1cc(N2CCN(C(C)C)CC2)ccc1Nc1nc(Nc2ccc(F)cc2C(=O)NC[C@@H](O)CO)c2cc[nH]c2n1 [GSK1392956A],Percent Control,YSK1,89%
same,Percent Control,YSK4,34%
same,Percent Control,ZAK,93%
same,Percent Control,ZAP70,86%
same,Percent Control,p38-alpha,100%
same,Percent Control,p38-beta,100%
same,Percent Control,p38-delta,100%
same,Percent Control,p38-gamma,91%
CS(=O)(=O)c1ccc(-c2cnc(N)c(C(=O)Nc3ccccc3)n2)cc1 [VE-821],Kinases covered,ATR,ATR
CCn1cc(-c2ccnc3[nH]c(-c4cccc(CN(C)C)c4)cc23)c(-c2ccc(NC(=O)N(C)C)cc2)n1 [GSK1070916],Kinases covered,AURKB,AURKB
CNCc1ccc(-c2cc(-c3nc(-c4ccc(S(=O)(=O)C(C)C)cc4)cnc3N)on2)cc1 [VE-822],Kinases covered,ATM,ATM
same,Kinases covered,ATR,ATR
COc1ccc2c(-c3ccnc(Nc4cccc(OC(F)(F)F)c4)n3)cnn2n1 [GW810372X],Percent Control,YSK1,85%
same,Percent Control,YSK4,39%
same,Percent Control,ZAK,69%
same,Percent Control,ZAP70,86%
same,Percent Control,p38-alpha,100%
same,Percent Control,p38-beta,100%
same,Percent Control,p38-delta,100%
same,Percent Control,p38-gamma,77%
COc1cc(C=NNc2ncnc3c2cnn3-c2ccccc2)ccc1O [GW513184X],Percent Control,YSK1,97%
same,Percent Control,YSK4,3.1%
same,Percent Control,ZAK,48%
same,Percent Control,ZAP70,99%
same,Percent Control,p38-alpha,100%
same,Percent Control,p38-beta,88%
same,Percent Control,p38-delta,88%
same,Percent Control,p38-gamma,97%
NS(=O)(=O)c1ccc(N/N=C2\C(=O)Nc3ccc(C(=O)NCCc4c[nH]cn4)cc32)cc1 [GW300660X],Percent Control,YSK1,84%
same,Percent Control,YSK4,3.7%
same,Percent Control,ZAK,96%
same,Percent Control,ZAP70,79%
same,Percent Control,p38-alpha,100%
same,Percent Control,p38-beta,100%
same,Percent Control,p38-delta,100%
same,Percent Control,p38-gamma,84%
C/C(Nc1ccc(S(N)(=O)=O)cc1)=C1/C(=O)Nc2ccccc21 [GW335962X],Percent Control,YSK1,55%
same,Percent Control,YSK4,14%
same,Percent Control,ZAK,100%
same,Percent Control,ZAP70,94%
same,Percent Control,p38-alpha,100%
same,Percent Control,p38-beta,100%
same,Percent Control,p38-delta,100%
same,Percent Control,p38-gamma,73%
O=C1Nc2ccc(C(=O)c3ccco3)cc2C1=Cc1cc(Cl)c(O)c(Cl)c1 [GW406108X],Percent Control,YSK1,85%
same,Percent Control,YSK4,20%
same,Percent Control,ZAK,100%
same,Percent Control,ZAP70,100%
same,Percent Control,p38-alpha,93%
same,Percent Control,p38-beta,100%
same,Percent Control,p38-delta,100%
same,Percent Control,p38-gamma,44%
